Screening data: PubChem BioAssay, National Center for Advancing Translational Sciences (NCATS)
This excerpt belongs to a sample that is enriched for hits.
CBFb RUNX1 block – CBF-beta/RUNX1 interaction disruption; 230,000 tested, under 10 active; Potency, µM (series often up to 59.8 µM), without a hit: at the top dose activity, negative = inhibition, hits mostly inhibitors; AlphaScreen CBFb-His/RUNX1-biotin binding, biochemical; also: % of control where 0% means no effect
Target sequence (Q01196 whole entry, looked up): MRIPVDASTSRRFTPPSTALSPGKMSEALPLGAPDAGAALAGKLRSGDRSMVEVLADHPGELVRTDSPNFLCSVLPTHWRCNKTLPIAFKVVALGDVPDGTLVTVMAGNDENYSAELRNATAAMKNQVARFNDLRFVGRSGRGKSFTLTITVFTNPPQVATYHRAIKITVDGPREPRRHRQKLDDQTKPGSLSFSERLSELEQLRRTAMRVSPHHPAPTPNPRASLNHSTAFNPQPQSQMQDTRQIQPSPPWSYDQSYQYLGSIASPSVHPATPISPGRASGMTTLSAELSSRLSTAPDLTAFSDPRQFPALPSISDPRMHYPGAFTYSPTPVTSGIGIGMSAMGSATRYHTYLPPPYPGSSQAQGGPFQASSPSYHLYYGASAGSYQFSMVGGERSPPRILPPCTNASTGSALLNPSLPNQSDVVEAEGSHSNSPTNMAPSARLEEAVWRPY
Target sequence (Q13951 whole entry, looked up): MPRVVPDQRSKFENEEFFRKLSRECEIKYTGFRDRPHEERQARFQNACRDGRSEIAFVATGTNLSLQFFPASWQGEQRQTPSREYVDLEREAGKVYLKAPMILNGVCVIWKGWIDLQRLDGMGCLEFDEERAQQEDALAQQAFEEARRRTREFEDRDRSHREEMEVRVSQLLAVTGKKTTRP
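AlphaScreen binding: CBFb-His and RUNX1-biotin (30 nM each) preincubated 20 min, compound added for 15 min, then nickel and streptavidin beads for 90 min, all at room temperature. Disruption of the interaction by any mechanism counts as activity.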
Integrin act MD – activators of alpha7 integrin expression for muscular dystrophy. 350,000 tested, 0.064% active. Potency, µM (highest dose often 38.3 µM), without a hit: top-dose activation, most hits filed as activators. alpha7betagal myoblasts, beta-gal FDG fluorescence, 48 h. AID 624291;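 also: potency is read from the fitted curve at half-maximal effect; 100% = response of the positive control SU9516; nearly all actives have a fitted effect of over 60% in size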
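Alpha7betagal+/- myoblasts (passage 13) were plated 16-24 hr, then exposed to compounds (1:260 dilution of DMSO stock) for 48 hours at 37C. After MPER lysis, β-galactosidase reporter activity was read as FDG fluorescence (ex 480/em 540) after 30 minutes.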
ClpP mod – qHTS Assay for Activators of ClpP | ATP-dependent Clp protease proteolytic subunit (Bacillus subtilis (strain 168)), P80244 | purified B. subtilis ClpP, FRET peptide cleavage, 20 min | Potency, µM (doses to about 57.5 µM), without a hit: top-dose activity change, negative = active | 340,000 tested, 1.9% active; active = well fitted falling curve with a large enough effect; inconclusive = small, poorly fitted or top-dose-only effect; inactive = no such curve, though single readings can be large or run the other way; also: potency is read from the fitted curve at half-maximal effect; the source files actives as falling curves though it sought activators and does not explain the sign; nearly all actives have a fitted effect of over 65% in size
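Purified B. subtilis ClpP, 10 microg/mL final in Tris/HCl pH8 with KCl, BSA, glycerol and Tween-20, cleaved an Abz/nitrotyrosine-quenched decapeptide. Fluorescence (ex 320, em 430) was read at 0 and 20 min at room temperature. Delta was normalized to 5.8 microM ADEP and DMSO/no-enzyme controls.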
Glioma ERSR ind – induces the endoplasmic reticulum stress response in human glioma cells | U87-MG GRP78 promoter luciferase reporter, 16 h | Potency, µM, for inactives: at the highest dose activation, actives largely listed as activators | 420,000 tested, 0.02% active | AID 602332; also: potency is read from the fitted curve at half-maximal effect; series mostly up to about 76 µM; % of control where 0% means no effect; nearly all actives have a fitted effect of over 35% in size
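ERSR induction read as luciferase luminescence (Bright-Glo, 10 min at room temperature) in stably transfected human U87-MG glioma cells exposed to compounds for 16 h, using GRP78 as sensor.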
N370S GC – N370S glucocerebrosidase modulation, Gaucher chaperone candidate | AID 2101 | P04062 | 330,000 tested, 0.092% active | N370S GC spleen homogenate, 4MU-glucoside fluorescence | Potency, µM (top dose mostly 59.4 µM), for the others: top-dose activity change, negative = inhibition, hits mostly inhibitors;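 also: potency is read from the fitted curve at half-maximal effect; 0% = full enzyme activity and -100% = no enzyme basal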
Anesthetic bind – candidate novel general anesthetic via apoferritin binding; P02791; apoferritin/1-aminoanthracene competitive binding, fluorescence; Potency, µM (titrated, usually from 77.5 µM), inactives show at the highest dose activity change, negative = displacement, most hits filed as inhibitors; 350,000 tested, 0.074% active; AID 485281; also: potency is read from the fitted curve at half-maximal effect; % is scaled to controls: 0 for no effect and ±100 for the full control effect; nearly all actives have a fitted effect of over 20% in size
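Steps: apoferritin (10 uM) was premixed with half-saturated 1-AMA in PBS, compounds were pin-transferred, plates stood 10 min at room temperature, fluorescence was read at 380/535 nm, and curves were fitted with a Hill equation.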
* hit, by the source's call; ? = inconclusive; / = not tested or not shown; [ ] = remark or other dose. Unless noted, calls follow the shape of the dose curve; as a rule, active = well fitted curve in the direction sought with a large enough effect; inconclusive = small, poorly fitted or top-dose-only effect, or another doubt; inactive = no such curve, though single readings can be large; an effect the other way counts as inactive or inconclusive.

SMILES	CBFb RUNX1 block	Integrin act MD	ClpP mod	Glioma ERSR ind	N370S GC	Anesthetic bind
O=C(CCCN1CCN(c2ccc(F)cc2)CC1)NC1c2ccccc2CSc2ccccc21 (stereo not drawn)	/	/	/	-5%	/	/
O=C(NCCO)C1CCN(C(=O)c2ccc(-c3ccccc3)cc2)CC1	9%	-45%	32µM*	-1%	2%	-3%
COC(=O)c1ccc(C(=O)OC)c(NC(=S)N2CCOCC2)c1	10%	?	32µM*	2%	10%	32%
Cc1nc([N+](=O)[O-])cn1CC(O)c1ccc2c(c1)OCO2 (stereo not drawn)	/	/	-1%	-4%	/	/
Cc1[nH]c2ccccc2c1/C=C/c1ccnc2ccccc12	/	/	2%	-12%	/	/
Oc1ccc(C2Nc3cccc4cccc(c34)N2)c(O)c1	-8%	-21%	32µM*	6%	-4%	?
C=CCNc1nc(NCc2cccc(OC)c2)c2sc(-c3ccccc3)cc2n1	/	/	20µM*	-1%	/	/
Cc1cc(C)c(OCC(=O)Nc2cccc(NC(=O)c3ccco3)c2)c(Br)c1	-6%	10%	-24%	-1%	4%	-11%
CCCCn1c(=O)c(Cc2ccccc2)c(O)c2ccccc21	3%	8%	14µM*	-2%	2%	13%
CNc1cc(C(=O)O)nc2ccccc12	/	/	-5%	0%	/	/
COc1cc2c(cc1NC(=O)c1ccc3c(c1)OCO3)oc1ccccc12	?	0%	32µM*	10%	?	-1%
O=[N+]([O-])c1cc(C=Nc2ccc3ccccc3c2)ccc1Br	?	-28%	28µM*	12%	1%	-5%
CC(=O)Nc1ccc(-c2cc3ccccc3o2)cc1	-1%	21%	14µM*	-3%	5%	-2%
CC1=C(C(=O)OC2CCCCC2)C(c2ccc(C)o2)C2=C(CCCC2=O)N1 (stereo not drawn)	-9%	-16%	?	-2%	-3%	-17%
O=Cc1cc2c3c(c1)CCCN3CCC2	/	/	?	-4%	/	/
Cc1ccc(CN2CCNC(=O)C2CC(=O)NCc2cc(C)n(C)n2)cc1 (stereo not drawn)	/	0%	32µM*	-4%	0%	-9%
CCOc1cc(S(=O)(=O)NCC2OCCc3ccccc32)c(OCC)cc1-n1cnnn1 (stereo not drawn)	1%	-7%	13µM*	-2%	-11%	-15%
COc1ccccc1C1=NOC(C)(c2sc(-c3ccc(Cl)cc3)nc2C)C1 (stereo not drawn)	19%	3%	?	2%	26%	5%
COc1ccc(CCNC(=O)c2cc(-c3cc(C)ccc3O)n[nH]2)cc1OC	7%	10µM*	4%	5%	-9%	-21%
Cc1ccc(-c2nc3ncccc3o2)cc1NC(=O)CC(C)C	2%	10%	11µM*	2%	14%	-5%
Cc1ccc(S(=O)(=O)Nc2ccccc2C(=O)N2CCOCC2)cc1	/	-14%	0%	-2%	-12%	0%
Cc1c(NC(=O)CSc2nc(N)cc(N)n2)c(=O)n(-c2ccccc2)n1C	/	12%	28µM*	-4%	/	/
CCOC(=O)COc1ccc2nsnc2c1Cl	5%	5%	35µM*	-3%	5%	111%
COCCNc1nc(-c2ccccc2)nc2ccccc12	8%	1%	/	0%	8%	-4%
Fc1ccc(Nc2nc(-c3ccoc3)nc3ccccc23)cc1	/	/	/	1%	16µM*	/
Cc1c(C(=O)NCC2CC2)sc2ncnc(NCCN3CCCCC3)c12	/	/	/	-5%	/	/
